Bioassay records from PubChem BioAssay.
Sfp inh = blocks B. subtilis Sfp PPTase activity; Q9F4F7; 3.5% of 310,000 active; AID 1490; Biochemical Sfp PPTase activity, qHTS; Potency, µM, for the others: largest response in the series, negative = inhibition, actives largely listed as inhibitors;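 further: the enzyme is Sfp with the accession as filed and its product quenches rhodamine fluorescence; 0% = enzyme reaction without inhibitor and -100% = no enzyme wells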
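With Hepes-Na pH 7.6 buffer containing 10 mM MgCl2, Sfp (15 nM) modified BHQ-2-YbbR (12.5 uM) using rhodamine-CoA (5 uM). Two reads 30 minutes apart at 525/598 nm yielded each well's rate.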
JMJD2A Tudor = inhibitors of human JMJD2A Tudor domain; O75164; AlphaScreen JMJD2A-Tudor / H3K4me3 peptide binding; Potency, µM (highest dose often 114 µM), for inactives: at the top dose activity change, negative = inhibition, usual class: inhibitors; 4.4% of 390,000 active; further: on the % scale 0 is the no-effect control and ±100 the full control effect; nearly all actives have a fitted effect of over 50% in size
G9a inh = blocks human histone lysine methyltransferase G9a; G9a H3K9 monomethylation, AlphaScreen, 2 h; Potency, µM (doses to about 102 µM), for the others: top-dose activity, negative = inhibition, hits mostly inhibitors; 8.8% of 350,000 active; further: on the % scale 0 is the no-effect control and ±100 the full control effect; nearly all actives have a fitted effect of over 75% in size
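Using a bead-based AlphaScreen, monomethylated H3K9 product from 2 h room-temperature reactions (G9a 20 nM, peptide 500 nM, SAM 20 uM) was detected with 0.5 ug/mL rabbit anti-H3K9me1 antibody.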
HP1b binding inh = HP1-beta chromodomain-methylated histone interaction inhibition | P83916 | AlphaScreen HP1-beta / biotin-H3K9me3 peptide binding | Potency, µM (top dose mostly 114 µM), for inactives: at the highest dose activity change, negative = inhibition, hits mostly inhibitors | 0.56% of 390,000 active | AID 540317; further: nearly all actives have a fitted effect of over 70% in size
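HP1-beta protein (50 nM final) preincubated 30 min at room temperature with biotinylated H3(1-18)K9me3 peptide (50 nM) in PBS pH 7.4, 0.01% Tween-20, then compound added for 30 min. AlphaScreen streptavidin donor/nickel chelate acceptor beads (10 ug/mL final), 30 min dark, luminescence read.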
BAZ2B inh = blocks human BAZ2B; Q9UIF8; AlphaScreen BAZ2B-H3K14Ac peptide displacement; Potency, µM (series often up to 114 µM), inactives show top-dose activity change, negative = inhibition, hits mostly inhibitors; 4.4% of 360,000 active; AID 504333; further: on the % scale 0 is the no-effect control and ±100 the full control effect; nearly all actives have a fitted effect of over 60% in size
Target sequence (Q9UIF8 whole entry, looked up): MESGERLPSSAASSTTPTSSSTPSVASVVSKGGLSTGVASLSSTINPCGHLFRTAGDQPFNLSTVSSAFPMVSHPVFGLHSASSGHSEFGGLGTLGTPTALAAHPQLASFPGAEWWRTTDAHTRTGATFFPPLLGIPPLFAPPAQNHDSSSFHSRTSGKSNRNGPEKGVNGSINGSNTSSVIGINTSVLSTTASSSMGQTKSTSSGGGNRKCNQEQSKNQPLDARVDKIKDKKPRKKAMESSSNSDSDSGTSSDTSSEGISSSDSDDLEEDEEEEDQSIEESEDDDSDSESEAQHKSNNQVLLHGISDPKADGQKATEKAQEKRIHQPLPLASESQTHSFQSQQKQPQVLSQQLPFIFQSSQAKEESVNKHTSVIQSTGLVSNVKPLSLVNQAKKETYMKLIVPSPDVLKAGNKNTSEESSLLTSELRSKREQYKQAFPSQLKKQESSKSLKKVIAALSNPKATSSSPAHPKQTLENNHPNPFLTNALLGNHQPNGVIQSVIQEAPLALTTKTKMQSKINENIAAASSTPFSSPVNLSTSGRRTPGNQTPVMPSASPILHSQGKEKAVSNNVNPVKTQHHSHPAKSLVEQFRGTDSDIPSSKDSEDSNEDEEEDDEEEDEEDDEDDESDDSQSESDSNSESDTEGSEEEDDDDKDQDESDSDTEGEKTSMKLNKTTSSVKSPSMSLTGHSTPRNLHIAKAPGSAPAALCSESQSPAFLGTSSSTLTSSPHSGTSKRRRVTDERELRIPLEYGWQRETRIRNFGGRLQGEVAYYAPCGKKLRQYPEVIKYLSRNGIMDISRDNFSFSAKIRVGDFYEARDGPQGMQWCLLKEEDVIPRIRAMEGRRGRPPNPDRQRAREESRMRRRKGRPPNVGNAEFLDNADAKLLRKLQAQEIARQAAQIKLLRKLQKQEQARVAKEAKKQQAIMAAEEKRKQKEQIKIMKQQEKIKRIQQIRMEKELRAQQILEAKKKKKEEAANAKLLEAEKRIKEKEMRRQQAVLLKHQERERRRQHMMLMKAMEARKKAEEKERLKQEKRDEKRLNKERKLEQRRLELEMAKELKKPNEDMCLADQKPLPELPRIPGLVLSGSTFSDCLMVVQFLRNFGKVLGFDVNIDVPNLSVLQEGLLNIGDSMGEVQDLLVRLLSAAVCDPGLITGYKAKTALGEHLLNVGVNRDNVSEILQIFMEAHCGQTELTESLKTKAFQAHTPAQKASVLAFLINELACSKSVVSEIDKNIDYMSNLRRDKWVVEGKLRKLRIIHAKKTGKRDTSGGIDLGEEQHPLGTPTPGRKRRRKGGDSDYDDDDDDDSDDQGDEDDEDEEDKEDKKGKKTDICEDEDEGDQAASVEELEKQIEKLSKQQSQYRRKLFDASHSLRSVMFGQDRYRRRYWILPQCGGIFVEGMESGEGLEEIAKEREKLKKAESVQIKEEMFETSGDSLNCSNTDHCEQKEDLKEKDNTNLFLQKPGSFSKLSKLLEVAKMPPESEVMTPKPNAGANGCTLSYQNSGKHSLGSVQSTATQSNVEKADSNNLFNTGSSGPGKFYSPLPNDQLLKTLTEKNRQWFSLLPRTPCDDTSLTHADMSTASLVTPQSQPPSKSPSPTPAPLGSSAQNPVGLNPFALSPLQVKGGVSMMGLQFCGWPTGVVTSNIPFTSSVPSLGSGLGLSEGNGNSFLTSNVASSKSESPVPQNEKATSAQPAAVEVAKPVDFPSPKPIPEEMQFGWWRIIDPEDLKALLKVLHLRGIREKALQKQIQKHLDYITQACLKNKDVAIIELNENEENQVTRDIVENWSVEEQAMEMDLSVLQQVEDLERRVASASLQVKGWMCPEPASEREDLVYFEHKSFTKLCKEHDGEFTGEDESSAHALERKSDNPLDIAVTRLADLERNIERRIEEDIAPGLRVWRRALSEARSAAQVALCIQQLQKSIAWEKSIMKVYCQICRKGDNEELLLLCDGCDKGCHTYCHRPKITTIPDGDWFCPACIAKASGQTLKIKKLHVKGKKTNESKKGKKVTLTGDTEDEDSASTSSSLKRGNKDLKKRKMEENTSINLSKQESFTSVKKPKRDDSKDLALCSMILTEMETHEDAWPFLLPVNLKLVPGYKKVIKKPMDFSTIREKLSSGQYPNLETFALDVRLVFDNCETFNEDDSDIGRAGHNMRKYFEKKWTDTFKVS
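Compounds, titrated to a top concentration of 110 uM, were incubated 30 min at room temperature with preformed BAZ2B/acetyl-K14 H3 peptide complex (50 nM each). Proximity signal was measured by AlphaScreen after 20 min with beads.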
An asterisk follows results filed as active; ? = inconclusive; . = not tested or not shown; ! = not confirmed by another sample; [ ] = dose if it differs, or a comment. Compounds with a hit are over-represented: about 12% of the library has one in this group of screens. The call rests on the fitted dose curve; in most records, active means well fitted curve in the direction sought with a large enough effect; inconclusive means small, poorly fitted or top-dose-only effect, or another doubt; inactive means no such curve, though single readings can be large; an effect the other way counts as inactive or inconclusive. Potency means the concentration at half of the fitted maximal effect.

SMILES	Sfp inh	JMJD2A Tudor	G9a inh	HP1b binding inh	BAZ2B inh
Cc1cc(C2=NNC(=Nc3ccccc3)SC2)c(C)n1C	32µM*	?	8.9µM*	?	?
Cc1ccc(S(=O)(=O)N2CCN(C(=O)C3CCN(C(=O)c4ccc(F)cc4)CC3)CC2)c(C)c1	.	18µM*	?	10%	11%
COc1cccc(-c2cn3nc4c(nc3n2)CCCC4)c1	79µM*	-9%	18%[59 µM]	83%	0%
Cc1ccc(-c2ccc(/C=N/NC(=S)Nc3ccccc3)o2)cc1[N+](=O)[O-]	-2%	?	-23%	-28%	?
COc1ccc(NC(=S)NC(NC(=O)c2ccccc2Cl)C(Cl)(Cl)Cl)c([N+](=O)[O-])c1 (centres undefined)	18%	?	0%[12.7 µM]	-34%	?
CC(=O)Nc1ccc(NC(=O)CSc2nccn2Cc2ccc(Cl)cc2)cc1	8%	-26%	5%	9%	?
O=C1C2=C(C(=O)c3ccccc31)C1O[C@](c3ccsc3)(Cc3ccccc31)O2	-3%	.	-38%[2.33 µM]	.	10µM*
COc1ccc(NC(=O)N2c3ccc(OC)cc3C(C)=CC2(C)C)cc1	20µM*	56µM*	50µM*	-22%	45µM*
CC(=O)Cc1nsc(NC(=O)c2ccc(-c3ccccc3Cl)o2)n1	11%	?	-27%[12.7 µM]	23%	-5%
O=C(CN(CCc1ccccc1)S(=O)(=O)c1ccc(Br)cc1)NCc1ccc(Cl)cc1	.	14µM*	?	8%	?
Cc1cc(C)nc(OC(C(=O)O)C(OCCc2ccccc2)(c2ccccc2)c2ccccc2)n1 (centres undefined)	10%	-10%	.	21%	-15%
CCOC(=O)CNc1ccc2c(c1)OCO2	20µM*	-34%	?	-13%	?
CCc1ccc(NC2CC(=O)N(c3ccc(OC)cc3OC)C2=O)cc1 (centres undefined)	22%	-36%	?	1%	-35%
CCOC(=O)C1(CC2CCCCO2)CCN(Cc2ccccc2-c2ccco2)CC1 (centres undefined)	6%	-34%	.	18%	?
CCc1nc2cc(Cl)c(Cl)cc2[nH]1	?	5%	19%[59 µM]	36%	19%
COC(=O)C1=C(C(=O)OC)SC(=C2C(=S)C(C)(C)N(C(=O)C(C)C)c3ccccc32)S1	?	11µM*	1.8µM*	7.1µM*	8.9µM*
COc1ccc(OCCCN2CCCC(C)C2)cc1 (centres undefined)	0%	-22%[57.1 µM]	7.1µM*	?	-35%
O=C(NCc1ccc(Cl)cc1Cl)c1ccccn1	-9%	5%	-24%	24%	32%
Cc1cc(C(=O)CSc2nnc(-c3ccc4c(c3)OCO4)o2)c(C)n1-c1ccc(F)cc1	7%	-14%	6%[59 µM]	26%	-37%
CC(=O)Nc1cccc(Nc2nc(-c3ccccc3F)nc3ccccc23)c1	6%	-12%	5%	38%	1%
CCN1CCCc2cc(CN(CCN3CCOCC3)C(=S)Nc3ccc(OC)c(OC)c3)ccc21	16%	-26%[11.4 µM]	-7%[59 µM]	30%	-34%
O=C(N=NC(=O)c1ccco1)c1ccc2c(O)n(N3C(=O)c4ccccc4C3=O)c(O)c2c1	-6%	?	7%	28%	0%
COCCNC(=S)N=Nc1c(O)[nH]c2c(C)cc(C)cc12	-27%	-4%	-4%	18%	-10%
COc1ccccc1/C=C/C=N/N1CCN(Cc2cccc3ccccc23)CC1	8%	11µM*	?	?	32µM*
Cc1cc(C)c2sc(N(CCCN(C)C)C(=O)c3ccc(S(=O)(=O)N(C)C4CCCCC4)cc3)nc2c1	.	?	35µM*	?	?
SMILES	Sfp inh	JMJD2A Tudor	G9a inh	HP1b binding inh	BAZ2B inh
CCOC(=O)N1CCC(Nc2cccc(SC)c2)CC1	56µM*	?	?	-12%	?
S=C(NCc1cccnc1)Nc1ccc(Oc2ccccc2)cc1	40µM*	-26%	.	-9%	?
COc1ccc(/C=C2/S/C(=N/S(=O)(=O)Cc3ccccc3)NC2=O)cc1OC	3%	-13%	.	15%	-9%
CCN(CC)CCNC(=O)c1ccc(NC(=O)c2cccc(S(=O)(=O)N3CCc4ccccc43)c2)cc1	.	?	32µM*	?	-13%
Cc1ccc(S(=O)(=O)N2CCN(CCOc3ccccc3)CC2)cc1	.	6%	3%	42%	-7%
Cc1ccc(-c2c(C#N)c(N)nc3c2CCCCC3)o1	50µM*	-14%	79µM*	35%	3%
COCC1CCCN(Cc2nc(Cc3ccccc3)no2)C1 (centres undefined)	7%	0%	.	7%	-7%
O=[N+]([O-])c1ccc(-c2nc(-c3ccc(F)cc3)c(-c3ccncc3)[nH]2)cc1	-29%	.	35µM*	.	.
NC(=S)N=Nc1c(O)n(CCCl)c2ccccc12	-25%	-8%	-19%	32%	?
CC(=O)N(C)c1ccc(OCC(O)CN(c2ccccc2C)S(=O)(=O)c2ccc(C)cc2)cc1 (centres undefined)	11%	-21%	25%	11%	-25%
COCc1nnc(NC(=O)COc2ccc3c(c2)OCO3)s1	56µM*	-22%	22µM*	?	-31%
Cc1cc(C)c(C(=O)NCC(=O)c2ccccc2)c(C)c1	.	1%	.	24%	.
CC(C)(C)c1ccc(OCc2ccc(C(=O)N/N=C/c3ccc(O)c(O)c3)cc2)cc1	-8%	?	?	?	32µM*
Cc1ccc(N/N=C2\CC(=O)c3ccccc32)cc1Cl	-14%	.	.	.	11µM*
CCCN1CCC(NC(=O)Nc2ccc(Br)cc2)CC1	14%	-18%	35µM*	27%	30%
CC(=O)Nc1c(O)c2ccccc2[nH]c1=O	18µM*	11%	50µM*	47%	2%
O=C(Nc1cccc([N+](=O)[O-])c1)N1CCN(c2ccccc2)CC1	-13%	-27%	.	3%	?
CC(C)CC(=O)Nc1ccc(C(=O)CN2CCC(C)CC2)cc1	?	-2%[57.1 µM]	10µM*	31%	7%
CN1CCN/C1=C(/C(Cl)=C(Cl)Cl)[N+](=O)[O-]	-3%	?	13µM*	36%	-27%
CC(O)CNCCCOc1cccc(Oc2ccccc2)c1 (centres undefined)	-21%	22µM*	.	15%	28µM*
COc1ccc(Nc2ccnc(Nc3ccc(OC)cc3)n2)cc1	-86%	?	?	?	45µM*
CCc1cc(OCCCCNCc2ccccc2)ccc1Cl	-13%	6.3µM*	?	25%	?
Cc1cc(C)c2[nH]c(=S)cc(C)c2c1	17%	-3%[57.1 µM]	3.5µM*	11%	-8%
Cc1oc(/N=C/c2ccccc2)c(C#N)c1C	6%	-7%	?	-2%	-31%
c1ccc(Oc2cccc3cccnc23)nc1	0%	-10%	8%	8%	-2%
CCN(CCn1cccn1)C(=O)CC1C(=O)NCCN1Cc1ccc(F)c(F)c1 (centres undefined)	9%	8%	?	37%	-6%
CNC(=S)N/N=C(\C)c1cccc([N+](=O)[O-])c1	56µM*	-23%	?	-8%	50µM*
